According to PubChem BioAssay:
Records with an inconclusive call do not appear.

Assays:
[1] = protection against mutant huntingtin cytotoxicity, PC12 cells, LDH release (AID 1610); details: PC12 mutant huntingtin toxicity, final LDH at 4 uM, stronger effect = lower value
[2] = target: Huntingtin (Homo sapiens) (UniProt P42858); experiment: inhibitors of mutant Htt aggregation in vitro, dose response, QA1 (AID 1584); details: in vitro mutant huntingtin aggregation assay; confirmation test; at 10 µM; stronger effect = lower value
Sequence of Huntingtin (Homo sapiens) (P42858 whole entry, looked up): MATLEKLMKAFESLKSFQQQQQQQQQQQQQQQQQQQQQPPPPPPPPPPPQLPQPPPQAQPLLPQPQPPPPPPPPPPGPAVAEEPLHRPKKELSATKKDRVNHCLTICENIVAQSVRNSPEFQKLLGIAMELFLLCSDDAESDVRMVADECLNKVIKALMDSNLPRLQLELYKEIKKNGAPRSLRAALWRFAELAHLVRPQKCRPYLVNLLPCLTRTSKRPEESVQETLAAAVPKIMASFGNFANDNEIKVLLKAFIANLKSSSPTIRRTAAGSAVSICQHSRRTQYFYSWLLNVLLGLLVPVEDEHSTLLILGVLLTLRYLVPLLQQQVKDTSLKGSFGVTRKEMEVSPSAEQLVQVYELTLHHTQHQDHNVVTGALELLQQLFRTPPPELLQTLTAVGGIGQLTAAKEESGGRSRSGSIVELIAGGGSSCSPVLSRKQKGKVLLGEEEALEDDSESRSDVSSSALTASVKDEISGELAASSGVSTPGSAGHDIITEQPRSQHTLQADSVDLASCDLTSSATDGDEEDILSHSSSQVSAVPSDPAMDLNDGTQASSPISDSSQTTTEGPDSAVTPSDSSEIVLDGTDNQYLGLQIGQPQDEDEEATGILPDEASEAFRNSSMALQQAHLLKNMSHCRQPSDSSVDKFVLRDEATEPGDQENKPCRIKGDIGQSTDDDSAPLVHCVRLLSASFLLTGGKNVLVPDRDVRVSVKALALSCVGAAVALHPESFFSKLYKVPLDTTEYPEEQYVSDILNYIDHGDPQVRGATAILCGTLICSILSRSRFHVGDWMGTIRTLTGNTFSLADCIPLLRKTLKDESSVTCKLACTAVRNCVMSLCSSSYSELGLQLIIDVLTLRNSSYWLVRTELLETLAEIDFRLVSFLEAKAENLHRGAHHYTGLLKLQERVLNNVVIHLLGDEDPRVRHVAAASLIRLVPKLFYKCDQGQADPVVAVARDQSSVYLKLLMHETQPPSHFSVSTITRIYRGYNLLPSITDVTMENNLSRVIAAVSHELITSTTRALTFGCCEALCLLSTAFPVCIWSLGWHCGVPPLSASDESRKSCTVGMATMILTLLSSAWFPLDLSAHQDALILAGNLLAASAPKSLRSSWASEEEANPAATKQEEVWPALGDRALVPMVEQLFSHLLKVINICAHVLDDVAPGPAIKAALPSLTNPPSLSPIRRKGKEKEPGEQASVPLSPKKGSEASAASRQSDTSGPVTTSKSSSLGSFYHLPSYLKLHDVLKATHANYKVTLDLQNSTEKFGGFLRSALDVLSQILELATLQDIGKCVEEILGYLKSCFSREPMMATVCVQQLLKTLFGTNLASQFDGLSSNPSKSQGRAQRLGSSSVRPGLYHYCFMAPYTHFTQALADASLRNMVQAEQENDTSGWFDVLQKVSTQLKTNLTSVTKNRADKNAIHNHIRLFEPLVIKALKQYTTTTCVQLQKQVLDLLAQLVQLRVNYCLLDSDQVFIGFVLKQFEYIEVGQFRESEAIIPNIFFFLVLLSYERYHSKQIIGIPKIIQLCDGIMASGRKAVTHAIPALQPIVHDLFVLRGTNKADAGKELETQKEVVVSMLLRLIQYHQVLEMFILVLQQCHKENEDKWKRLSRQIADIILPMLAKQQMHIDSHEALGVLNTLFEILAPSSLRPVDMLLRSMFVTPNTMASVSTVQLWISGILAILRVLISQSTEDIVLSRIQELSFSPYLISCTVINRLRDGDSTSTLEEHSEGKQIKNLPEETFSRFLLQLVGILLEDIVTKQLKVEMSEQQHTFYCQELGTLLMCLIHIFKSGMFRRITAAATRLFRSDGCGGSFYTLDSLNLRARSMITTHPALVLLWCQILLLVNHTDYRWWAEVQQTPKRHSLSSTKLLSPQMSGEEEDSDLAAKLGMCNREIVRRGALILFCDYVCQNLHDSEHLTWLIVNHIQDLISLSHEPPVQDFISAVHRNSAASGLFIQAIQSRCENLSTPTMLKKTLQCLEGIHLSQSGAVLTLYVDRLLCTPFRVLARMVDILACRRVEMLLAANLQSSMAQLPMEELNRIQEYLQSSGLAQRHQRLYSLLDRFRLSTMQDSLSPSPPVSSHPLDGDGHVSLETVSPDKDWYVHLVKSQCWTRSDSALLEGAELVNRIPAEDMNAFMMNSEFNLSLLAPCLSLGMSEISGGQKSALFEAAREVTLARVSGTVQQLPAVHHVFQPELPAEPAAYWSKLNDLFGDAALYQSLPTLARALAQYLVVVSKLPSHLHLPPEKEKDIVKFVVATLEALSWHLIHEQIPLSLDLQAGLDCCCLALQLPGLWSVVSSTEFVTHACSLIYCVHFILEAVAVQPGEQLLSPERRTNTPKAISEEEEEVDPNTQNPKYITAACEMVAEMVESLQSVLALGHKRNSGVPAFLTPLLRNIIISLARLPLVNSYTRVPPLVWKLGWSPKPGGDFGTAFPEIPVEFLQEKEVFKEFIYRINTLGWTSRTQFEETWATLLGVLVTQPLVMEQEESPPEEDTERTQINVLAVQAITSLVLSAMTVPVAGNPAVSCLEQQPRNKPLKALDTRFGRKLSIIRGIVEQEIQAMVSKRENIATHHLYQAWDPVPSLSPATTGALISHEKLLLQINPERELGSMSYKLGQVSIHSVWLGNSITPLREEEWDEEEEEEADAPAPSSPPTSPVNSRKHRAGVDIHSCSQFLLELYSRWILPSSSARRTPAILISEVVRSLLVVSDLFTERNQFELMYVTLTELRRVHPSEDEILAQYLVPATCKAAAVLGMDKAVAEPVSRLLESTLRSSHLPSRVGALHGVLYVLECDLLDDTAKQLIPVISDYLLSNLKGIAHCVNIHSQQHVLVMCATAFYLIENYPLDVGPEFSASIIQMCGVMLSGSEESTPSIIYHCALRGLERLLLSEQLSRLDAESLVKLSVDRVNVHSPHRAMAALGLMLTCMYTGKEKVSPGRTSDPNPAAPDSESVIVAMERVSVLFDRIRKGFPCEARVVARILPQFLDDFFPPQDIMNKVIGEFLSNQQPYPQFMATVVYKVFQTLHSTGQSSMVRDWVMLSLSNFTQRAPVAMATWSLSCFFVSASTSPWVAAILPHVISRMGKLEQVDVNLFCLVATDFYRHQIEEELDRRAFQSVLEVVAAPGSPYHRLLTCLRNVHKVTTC

O=c1c2ccccc2[se]n1-c1ccccc1
normalised LDH release [1]: 0.64

O=C1C=CC(=O)c2c(O)cccc21
aggregation ratio [2]: 0.312

O=C1C=C2C(=CCOC2O)O1 (stereo not drawn)
normalised LDH release [1]: 0.848
